Results reported in the antibiotic and cytotoxicity screens of Wong et al. (2023).
The whole screen tested about 39,000 compounds, of which about 3,300 (8.5%) were called active. For the sample, actives were picked, then their nearest neighbours and some compounds at random.

System: HepG2
Assay: cytotoxicity call (relative viability < 0.9)
Details: 10 µM

SMILES | cytotoxicity call
COc1ccc(S(=O)(=O)N(C)C[C@H]2OCCCC[C@H](C)Oc3ccc(NC(=O)Nc4ccc(C(F)(F)F)cc4)cc3C(=O)N([C@@H](C)CO)C[C@H]2C)cc1 | inactive
C[C@]1(CC(=O)O)C(=O)N=C2C=CC=CN21 | inactive
C[C@@H]1CN([C@@H](C)CO)C(=O)c2cccc(NC(=O)Nc3cccc4ccccc34)c2O[C@H]1CN(C)S(=O)(=O)c1ccccc1F | inactive
O=C1CN(c2ccccc2)C(=O)N1 | inactive
C[C@@H]1CN([C@@H](C)CO)C(=O)c2cc(NC(=O)CCCCCC(=O)Nc3ccccc3N)ccc2O[C@@H](C)CCCCO[C@@H]1CN(C)CC1CCCCC1 | inactive
C[C@@H]1CCCCO[C@@H](CN(C)Cc2ccccc2)[C@@H](C)CN([C@@H](C)CO)C(=O)c2cc(NC(=O)NC3CCCCC3)ccc2O1 | active
COc1ccc2c3c(n(c2c1)C)[C@@H](CO)N(C[C@]13CCN(CC1)CC1CCOCC1)C(=O)Cc1ccccn1 | inactive
C[C@@H]1CN([C@H](C)CO)C(=O)c2cc(NC(=O)CCN3CCOCC3)ccc2O[C@H]1CN(C)C(=O)Nc1ccccc1 | inactive
C[C@@H]1CN([C@H](C)CO)C(=O)c2cccc(NS(=O)(=O)c3ccccc3)c2O[C@H]1CN(C)S(=O)(=O)c1cccs1 | inactive
C[C@H](CO)N1C[C@H](C)[C@@H](CN(C)C(=O)Nc2cccc3ccccc23)Oc2ccc(NC(=O)CCC(F)(F)F)cc2CC1=O | inactive
OC(c1ccc(-c2ccc(CN3CCN(Cc4ccncc4)CC3)cc2)c(F)c1)(C(F)(F)F)C(F)(F)F | inactive
COc1cccc(NC(=O)N(C)C[C@@H]2Oc3cc(C#Cc4ccncc4)ccc3S(=O)(=O)N([C@H](C)CO)C[C@H]2C)c1 | active
C[C@@H]1CCCCO[C@H](CN(C)C(=O)c2ccccc2)[C@@H](C)CN([C@H](C)CO)C(=O)c2cc(NC(=O)c3ccccc3)ccc2O1 | inactive
C[C@@H]1CN([C@@H](C)CO)C(=O)c2cccc(NC(=O)Nc3ccccc3)c2O[C@@H]1CN(C)S(=O)(=O)c1cn(C)cn1 | inactive
CN(C)CCCNC(=O)C[C@H]1CC[C@H]2[C@H](COc3ccc(NC(=O)NC4CCCC4)cc3C(=O)N2C)O1 | inactive
O=C(NC[C@@H](O)CO)[C@]1(CCS(=O)(=O)c2ccccc2)N=C(c2ccc(OCCCO)cc2)O[C@@H]1c1ccccc1 | inactive
Cc1ccc(S(=O)(=O)N(C)C[C@@H]2OCCCC[C@@H](C)Oc3ccc(NC(=O)Nc4ccc(C(F)(F)F)cc4)cc3C(=O)N([C@H](C)CO)C[C@H]2C)cc1 | inactive
C[C@@H]1CCCCO[C@H](CN(C)Cc2ccc(C(F)(F)F)cc2)[C@H](C)CN([C@@H](C)CO)C(=O)c2cc(NS(=O)(=O)c3ccc(Cl)cc3)ccc2O1 | active
C[C@@H]1CCCCO[C@H](CN(C)S(=O)(=O)c2ccc(F)cc2)[C@H](C)CN([C@@H](C)CO)C(=O)c2cc(NC(=O)Nc3ccc(C(F)(F)F)cc3)ccc2O1 | active
C[C@@H]1CN([C@@H](C)CO)C(=O)c2cc(NS(C)(=O)=O)ccc2O[C@@H](C)CCCCO[C@H]1CN(C)CC1CC1 | inactive
COc1ccc2ccccc2c1-c1c(OC)ccc2ccccc12 | inactive

SMILES | cytotoxicity call
C1CCC(C(C[C@H]2CCCCN2)C2CCCCC2)CC1 | active
Cc1ccc(S(=O)(=O)N(C)C[C@@H]2OCCCC[C@H](C)Oc3ccc(NC(=O)Nc4cccc5ccccc45)cc3C(=O)N([C@H](C)CO)C[C@@H]2C)cc1 | inactive
C[C@H]1CN([C@@H](C)CO)C(=O)c2cc(NC(=O)CCCCCC(=O)Nc3ccccc3N)ccc2O[C@H]1CN(C)Cc1ccc(Oc2ccccc2)cc1 | inactive
Cc1ccc(S(=O)(=O)Nc2ccc3c(c2)C(=O)N([C@H](C)CO)C[C@H](C)[C@@H](CN(C)S(=O)(=O)c2ccc(F)cc2)OCCCC[C@@H](C)O3)cc1 | inactive
C[C@@H]1CN([C@H](C)CO)C(=O)Cc2cc(NC(=O)C3CC3)ccc2O[C@H]1CN(C)C(=O)Nc1ccc2c(c1)OCO2 | inactive
Cc1noc(C)c1S(=O)(=O)Nc1ccc2c(c1)CC(=O)N([C@@H](C)CO)C[C@H](C)[C@H](CN(C)Cc1ccncc1)O2 | inactive
COc1ccc(S(=O)(=O)Nc2ccc3c(c2)C(=O)N([C@H](C)CO)C[C@@H](C)[C@H](CN(C)S(=O)(=O)c2ccc(Cl)cc2)OCCCC[C@@H](C)O3)cc1 | inactive
CC(=O)N1[C@@H]2Cn3c(ccc(-c4ccccc4)c3=O)[C@H]1[C@@H](C(=O)N1CCN(C)CC1)[C@@H]2CO | inactive
COCCNC(=O)C[C@H]1CC[C@@H]2[C@H](COC[C@@H](O)CN2C(=O)Nc2ccccc2OC)O1 | inactive
COc1ccc(S(=O)(=O)Nc2ccc3c(c2)CC(=O)N([C@H](C)CO)C[C@H](C)[C@@H](CN(C)C(=O)Nc2c(C)noc2C)O3)cc1 | inactive
C[C@@H]1CN([C@H](C)CO)C(=O)Cc2cc(NC(=O)Nc3ccc(C(F)(F)F)cc3)ccc2O[C@@H]1CN(C)C(=O)NC1CCCCC1 | active
C[C@H]1CN([C@@H](C)CO)S(=O)(=O)c2ccc(C#Cc3ccncc3)cc2O[C@@H]1CN(C)C(=O)C1CCCCC1 | active
C[C@@H]1CN([C@H](C)CO)C(=O)c2cccc(NC(=O)Nc3ccccc3)c2O[C@H]1CN(C)Cc1ccc(C(F)(F)F)cc1 | active
Cc1ccc(S(=O)(=O)N(C)C[C@H]2OCCCC[C@H](C)Oc3ccc(NC(=O)Nc4c(C)noc4C)cc3C(=O)N([C@@H](C)CO)C[C@@H]2C)cc1 | inactive
Cc1ccc(S(=O)(=O)N(c2cccc(-n3cc(CCC(=O)NO)nn3)c2)S(=O)(=O)c2ccc(C)cc2)cc1 | active
Cc1ccc(S(=O)(=O)Nc2cccc3c2O[C@@H](CN(C)Cc2ccc(Cl)c(Cl)c2)[C@@H](C)CN([C@H](C)CO)C3=O)cc1 | inactive
CCN(CC)CCNc1ccc(COc2cccc(/C=C(C)/C=C/C(=O)NO)c2)c2sc3ccccc3c(=O)c12 | inactive
C[C@@H]1CN([C@@H](C)CO)C(=O)c2cc(NC(=O)Nc3ccccc3)ccc2O[C@@H](C)CCCCO[C@@H]1CN(C)C(=O)Nc1ccccc1 | inactive
C[C@@H]1CN([C@H](C)CO)C(=O)c2cc(NC(=O)Nc3ccc(F)cc3)ccc2O[C@H]1CN(C)Cc1ccc(C(F)(F)F)cc1 | active
C[C@@H]1CN([C@H](C)CO)C(=O)c2cc(NC(=O)C3CCCCC3)ccc2O[C@@H](C)CCCCO[C@@H]1CN(C)Cc1ccc(C(F)(F)F)cc1 | inactive
COc1ccc([Si](C)(C)[C@H]2[C@H](CC(=O)N(CCO)Cc3ccccc3)O[C@@]3(C(=O)N(Cc4ccc(N5CCOC5=O)cc4)c4ccccc43)[C@@H]2C)cc1 | inactive

SMILES | cytotoxicity call
C[C@@H]1CN([C@H](C)CO)C(=O)Cc2cc(NC(=O)Cn3cnnn3)ccc2O[C@H]1CN(C)Cc1ccccc1 | inactive
C[C@@H]1CCCCO[C@@H](CN(C)S(=O)(=O)c2ccc(Cl)cc2)[C@@H](C)CN([C@H](C)CO)C(=O)c2cc(NS(=O)(=O)c3ccc(Cl)cc3)ccc2O1 | inactive
COc1c(O)cc2c(c1O)[C@@H]1O[C@H](CO)[C@@H](O)[C@H](O)[C@H]1OC2=O | inactive
C[C@@H]1CN([C@@H](C)CO)C(=O)c2cc(NC(=O)Nc3cccc4ccccc34)ccc2O[C@@H]1CN(C)Cc1ccc2c(c1)OCO2 | active
C[C@@H]1CO[C@]2(O[C@H]3C[C@H]4[C@H]5C[C@H](O[C@H]6O[C@@H](C)[C@@H](O)[C@@H](O[C@@H]7O[C@@H](C)[C@H](O)[C@@H](O)[C@H]7O)[C@@H]6O)[C@H]6C[C@@H](O)CC[C@]6(C)[C@@H]5CC[C@]4(C)[C@H]3[C@@H]2C)[C@@H](O)C1 | inactive
C[C@H](CO)N1C[C@H](C)[C@H](CN(C)Cc2ccc(Oc3ccccc3)cc2)Oc2ccc(NS(=O)(=O)c3ccccc3)cc2CC1=O | inactive
NC[C@H]1COC2(CCCCC2)O1 | inactive
COc1ccc(S(=O)(=O)Nc2ccc3c(c2)C(=O)N([C@@H](C)CO)C[C@H](C)[C@H](CN(C)Cc2ccc4c(c2)OCO4)OCCCC[C@H](C)O3)cc1 | inactive
C[C@@H]1CN([C@@H](C)CO)C(=O)c2cc(NC(=O)Cc3ccccc3)ccc2O[C@@H](C)CCCCO[C@H]1CN(C)C(=O)C1CCCCC1 | inactive
Cc1noc(C)c1NC(=O)N[C@@H]1C=C[C@H](CC(=O)NCCCN(C)C)O[C@@H]1CO | inactive
CN1C[C@@H](O)COC[C@H]2O[C@@H](CC(=O)N3CCN(c4ccccc4)CC3)CC[C@@H]21 | inactive
CC(C)NC(=O)N(C)C[C@H]1Oc2ccc(NC(=O)CCN3CCOCC3)cc2CC(=O)N([C@@H](C)CO)C[C@H]1C | inactive
Cc1noc(C)c1S(=O)(=O)N(C)C[C@@H]1OCCCC[C@H](C)Oc2ccc(NC(=O)Nc3ccccc3)cc2C(=O)N([C@H](C)CO)C[C@H]1C | active
C[C@H](CO)N1C[C@H](C)[C@H](CN(C)Cc2ccc(C(F)(F)F)cc2)Oc2c(NC(=O)NC3CCCCC3)cccc2C1=O | inactive
C[C@H](CO)N1C[C@H](C)[C@@H](CN(C)C(=O)Nc2ccc(C(F)(F)F)cc2)Oc2ccc(NS(=O)(=O)c3ccc(F)cc3)cc2C1=O | inactive
Cc1cc(C)nc(C#N)n1 | inactive
C[C@@H]1CCCCO[C@@H](CN(C)CC2CCCCC2)[C@@H](C)CN([C@@H](C)CO)C(=O)c2cc(NC(=O)Nc3ccc(F)cc3)ccc2O1 | inactive
CS(=O)(=O)N1CCc2c(-c3cnc(N)nc3)nc(N3CCOCC3)nc21 | active
Cc1ccc(S(=O)(=O)N(C)C[C@@H]2OCCCC[C@@H](C)Oc3ccc(NC(=O)Nc4ccc(C(F)(F)F)cc4)cc3C(=O)N([C@@H](C)CO)C[C@H]2C)cc1 | active
Cc1cccc(C)c1NC(=O)C1CCCCN1C.Cl (configuration not stated) | inactive
